The molecules below were run against T1, Aspartate--tRNA(Asp/Asn) ligase (Mycobacterium tuberculosis (strain ATCC 25618 / H37Rv)) (UniProt P9WFW3) (assay: Assay for Asp RNA synthetase-1 from Mycobacterium tuberculosis). Conditions: 30 µM.
T1 sequence (whole entry): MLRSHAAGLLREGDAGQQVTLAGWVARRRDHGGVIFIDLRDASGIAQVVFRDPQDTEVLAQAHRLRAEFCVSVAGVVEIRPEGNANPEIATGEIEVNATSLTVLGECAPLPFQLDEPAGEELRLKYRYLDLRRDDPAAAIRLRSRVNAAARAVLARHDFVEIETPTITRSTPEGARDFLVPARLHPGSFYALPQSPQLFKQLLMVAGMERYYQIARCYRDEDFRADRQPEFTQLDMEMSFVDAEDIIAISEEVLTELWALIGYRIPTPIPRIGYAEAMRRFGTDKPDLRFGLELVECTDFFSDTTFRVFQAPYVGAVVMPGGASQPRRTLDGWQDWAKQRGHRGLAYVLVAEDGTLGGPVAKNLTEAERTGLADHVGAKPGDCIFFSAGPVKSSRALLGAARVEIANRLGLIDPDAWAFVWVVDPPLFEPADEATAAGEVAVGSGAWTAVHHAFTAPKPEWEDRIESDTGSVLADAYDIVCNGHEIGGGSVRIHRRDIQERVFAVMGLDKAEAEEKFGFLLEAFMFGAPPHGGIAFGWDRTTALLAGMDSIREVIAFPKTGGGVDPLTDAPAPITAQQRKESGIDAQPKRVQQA
Assay type: functional
Set-up: scale not given: in the data most compounds retested in dose-response had high values

| Compound | Percent Effect [%] |
| --- | --- |
| CN(C)c1ccccc1C(=O)N1C[C@@H](CN2CCOCC2)[C@@H](CO)C1 | -3.28 |
| Cc1ccc(CCC(=O)N(C)CCN2CCOCC2)c(C)c1 | -4.01 |
| c1ccc(OC2CCCC2)c(CNC2CCc3ncnn3C2)c1 (stereo not given) | -1.83 |
| O=C(Cc1ccc(F)cc1)NCCNCC1CNc2ccnn2C1 (stereo not given) | -2.44 |
| Cc1nc(C)n(CC2CCCN2Cc2cn3c(C)cccc3n2)n1 (stereo not given) | -5.04 |
| Cc1ccc(CN2CC[C@H]3OCC[C@@H](c4nc(C)no4)[C@H]3C2)cc1 | -5.18 |
| Cc1cc(CN2CCN(C(=O)NC(C)Cn3ccnc3)CC2)no1 (stereo not given) | -1.75 |
| Cn1ncc2c(=O)[nH]c(CN(Cc3cccc(F)c3)C3CC3)nc21 | -6.19 |
| Cc1nc(C)n(CC2CCCN2CC(=O)Nc2ccnn2C(C)C)n1 (stereo not given) | -1.15 |
| Cc1nc(NCc2cccnc2)c2c(n1)c(C)nn2C | 10.4 |
| Cc1ccc(Cl)cc1N1CCC(CNC(=O)CCn2ccnn2)C1 (stereo not given) | 2.9 |
| CCc1[nH]ncc1C(=O)N1CCCN(Cc2cnn(C)c2)CC1 | -0.259 |
| O=C(NS(=O)(=O)c1ccc2c(c1)OCCO2)c1ccc(Br)cc1F | 1.56 |
| COC(=O)CCc1c(C)nn(-c2nc(C)cc(=O)[nH]2)c1C | -5.2 |
| COc1ncnc2c1CCN(c1cc(C(F)(F)F)ncn1)CC2 | 3.67 |
| COc1ccc(CN2CCC3(CC(Nc4ccncn4)C3)C2)c(OC)c1 (stereo not given) | -0.368 |
| Cc1ccc(C(=O)CCC(=O)N2CCC(c3nncn3C)CC2)cc1 | 2.31 |
| NC(=O)c1cc(C2CCCN(CCCOc3ccccc3)C2)n[nH]1 (stereo not given) | -1.57 |
| CN(C)S(=O)(=O)N1CCC2(COCc3cnc(-c4ccccc4)nc32)C1 (stereo not given) | -4.48 |
| c1cnnc(N2CCCC(NCc3ccc(-n4ccnc4)cc3)C2)c1 (stereo not given) | -2.02 |

| Compound | Percent Effect [%] |
| --- | --- |
| COCC1CCCN(C(=O)c2cc(Cn3ccc4ccccc43)[nH]n2)C1 (stereo not given) | 9.18 |
| O=C(NC1CC1)c1ccc2ccc(N3CCN(CC4CC4)CC3)n2c1 | -1.8 |
| Cc1ncnc2c1CCN(c1cc(C(F)(F)F)ncn1)CC2 | 3.84 |
| Cc1oc(C)c(C(=O)NCc2ccccc2S(=O)(=O)N(C)C)c1C | -6.28 |
| CC1CN(CC(=O)NC2CCCC2)CCN1c1ccc2nncn2n1 (stereo not given) | -3.52 |
| CCn1ccc(C(=O)NCCCN2CCOCC2)n1 | 8.41 |
| O=C(O)[C@@H]1CN(C(=O)c2ccc3[nH]nnc3c2)C[C@H]1c1cccc(F)c1 | -0.0228 |
| CCC(=O)N1CCC2(CC1)COc1ccccc1S(=O)(=O)N(C)C2 | -1.57 |
| Cc1ccc(NC(=O)NC(C)c2nc[nH]n2)cc1 (stereo not given) | 4.39 |
| Cc1cc(C(=O)N2CCN(C(=O)Cc3ccccn3)CC2)c(C)s1 | 2.55 |
| CCOCC(=O)N1CCC(Oc2ccc(Cl)cn2)CC1 | -2.08 |
| CC(=O)NCCc1ccc(C(=O)N2CCCC2c2cnn(C)c2)cc1 (stereo not given) | 3.04 |
| NC(=O)C1CCN(C(=O)c2ccn(-c3ccc(F)cc3)n2)C1 (stereo not given) | 9.24 |
| CCc1nc(C2CCCN2C(=O)c2cc(C3CC3)[nH]n2)no1 (stereo not given) | -7.78 |
| O=C(c1cccnc1-n1cncn1)N1CCN(CC2CC2)CC1 | 0.524 |
| Cc1nc(C2CCCN(C(=O)C(C)(C)n3cc(Cl)cn3)C2)no1 (stereo not given) | -5.75 |
| O=C(N1CCCC1)N1CCN(CC2CC2)c2ncccc2C1 | 3.25 |
| COc1cccc(CN(C)S(=O)(=O)N2CCOCC2)c1 | -0.479 |
| CC(C)CNC(=O)NC(=O)CNc1ccccc1SCC(C)C#N (stereo not given) | -5.03 |
| CS(=O)(=O)N1CCC(O)(Cn2c(C3CC3)nc3ccccc3c2=O)CC1 | 1.5 |
